Active and inactive are the calls of the source. Rule for the calls: active = hit-call score of the fitted dose curve at least 0.9, where 1 is the maximum; inactive = score below 0.9.

Read-out in this test: growth arrest and DNA damage 45 (GADD45B), GADD45B (gene 4616)
In words: LTEA_HepaRG_GADD45B: Life Technologies and Expression Analysis (LTEA) Assay for growth arrest and DNA damage 45 (GADD45B) using HepaRG (AID 2283461). The conditions noted are these: mRNA level, 48 h; actives raise or lower the signal. The procedure:
LTEA_HepaRG is a cell based, multiplexed-readout assay that uses HepaRG, a human liver cell line, with measurements taken at 48 hours after chemical dosing on a 96-well plate.LTEA_HepaRG_GADD45B is one of 102 assay component(s) measured in the LTEA HepaRG cell culture assay. It is a marker of Cell proliferation, survival, death.Data from the assay component LTEA_HepaRG_GADD45B was analyzed into 1 endpoint. This assay endpoint, LTEA_HepaRG_GADD45B, was analyzed with bidirectional fitting relative to DMSO as the negative control and baseline of activity. Using a type of inducible reporter, measures of mRNA induction for gain or loss-of-signal activity can be used to understand regulation of transcription factor activity. To generalize the intended target to other relatable targets, this assay endpoint is annotated to the mutagenicity response intended target family, where the subfamily is Cell proliferation, survival, death.
A total of 1060 chemcials from the ToxCast library were tested in eight-point concentration-response experiments. Cell culture and cytotoxicity assays were conducted at Thermo Fisher Scientific's Custom Services facility (Madison, WI). A single lot of human HepaRG cells (Thermo Fisher Scientific, Frederick, MD) was used for the cell culture experiments. 96-well format collagen type I coated plates of human HepaRG cells were prepared using established methods. Briefly, cryopreserved HepaRG cells were thawed, plated at a density of approximately 100,000 cells/well in HepaRG Thaw, Plate, and General Purpose media (HPRG770, Thermo Fisher Scientific), and incubated for 48 hours. 0.5% DMSO was selected as vehicle control to balance the requisite need of DMSO in HepaRG cultures to maintain differentiation (for example, baseline metabolism, proportions of hepatocytes vs. cholangiocytes), while enabling further hepatic receptor pathway activation (for example, PXR and CAR) in response to chemical exposure. 48 hours after plating, the culture medium was replaced with HepaRG Serum-Free Incudtion Media. Cells were exposed to each test chemical in duplicate and maintained in CO2 incubators for another 48 hours. Chemical plates were thawed to room temperature and 200x concentrations of treatment groups were prepared. 8-point conentration-reponse curves were made with the highest exposure at 100 uM, followed by half-log dilutions, all in 0.5% DMSO. Each test plate contained variouse controls, induction positive controls (1mM phenobarbital), cytotoxicity positive controls ([…] aflatoxin B1), vehicle controls (0.5% DMSO), and total lysis controls (0.5% DMSO). Cell morphology images were taken using an Essen IncuCyte FLR automated microscope, with six 96-well plates imaged in about 24 minutes. Images were captured and exported and JPEG files. Spent culture media was transfered to black-well plates for the LDH assay, and remaining media was sorted at -80 C for later use. Cells were treated with RLT buffer and frozen until shipped for gene expression analysis. Total RNA was isolated from the cell suspension in 75 uL of Buffer RLT (Qiagen, Germantown, MD 20874) by Quintiles/Expression Analysis (Durham, NC) using a custom isolation procedure. Total RNA from each plate well was transferred to a preamplification plate. Fluidigm's 96.96 Dynamic ArrayTM (Fluidigm, Amsterdam, the Netherlands) technology was used for gene expression analyses by quantitative reverse transcription polymerase chain reaction (qRT-PCR, performed by Quintiles/Expression Analysis, Durham, NC)89. Standard TaqManTM Assays (Applied Biosystems/ThermoFisher Scientific, Foster City, CA) were used to assess the expression of 93 genes selected based on their selectivity and sensitivity to important hepatic receptors known to be modulated by environmental chemicals; importance in human hepatocyte functionality; and hepatotoxicity. […]
With `COCC(C)OCC(C)OCC(C)O` (stereo not given), the molecule was classed as inactive.

`CCCCCCCCCC(=O)O`: the molecule was called inactive.

`O=C=NCCCCCCN=C=O`: the result was inactive.

In the case of `O=C1O[C@H]([C@@H](O)CO)C(O)=C1O`, the result was inactive.

On to `CC1(C)NC(=O)N(c2ccc([N+](=O)[O-])c(C(F)(F)F)c2)C1=O`, for which the outcome was inactive.

For `O=CCCCC=O`, the result was inactive.

For `CCCCCCCCN(C)CCCCCCCC`, the molecule was classed as inactive.

Consider `CN1C(=O)N(c2ccccc2Br)Cc2cnc(Nc3ccc4c(c3)OCC(CO)O4)nc21` (stereo not given), for which the AC50 (in general, the concentration giving half of the maximal activity seen) was 81.6 µM (active).

Turning to `CO[C@H]1/C=C/O[C@@]2(C)Oc3c(C)c(O)c4c(O)c(c(/C=N/N5CCN(C)CC5)c(O)c4c3C2=O)NC(=O)/C(C)=C\C=C\[C@H](C)[C@H](O)[C@@H](C)[C@@H](O)[C@@H](C)[C@H](OC(C)=O)[C@@H]1C`, the molecule was classed as inactive.

Regarding `O=C(O)c1ccccc1C(=O)OCc1ccccc1`, the outcome was inactive.

As for `Cc1cccc2ccccc12`, the molecule was called inactive.

As for `CCOC(=O)O[C@H](C)OC(=O)c1ccc2c(c1)cc(C(=O)NC1CCN(C(C)C)CC1)n2Cc1cc(-c2ccc(Cl)s2)on1`, the outcome was inactive.

For `CCCC(=O)OCCC(C)C`, the molecule was classed as inactive.

For `C[C@]12CC[C@@H]3c4ccc(O)cc4CC[C@H]3[C@@H]1CC[C@H]2O`, the molecule was called inactive.

Turning to `NC(=O)c1nc(-c2cccc(-c3cc(F)ccc3OCC(F)(F)C(F)(F)F)c2)n[nH]1`, the AC50 was 77.2 µM (active).

For the molecule `O=C1CCC(C2CCCCC2)CC1`, the molecule was called inactive.

On to `COc1cc(C(=O)NC2CCN(C)CC2)ccc1Nc1ncc2c(n1)N(C1CCCC1)CC(F)(F)C(=O)N2C`, for which the AC50 is 25.4 µM (active).

For the molecule `CCCCCCCCCCCCO`, the result was inactive.

In the case of `Cc1cc(F)ccc1-c1cc(N2CC[C@@H](O)[C@H]2CO)ncc1N(C)C(=O)C(C)(C)c1cc(C(F)(F)F)cc(C(F)(F)F)c1`, the AC50 was 76 µM (active).

As for `CC(O)CC(C)(C)O` (stereo not given), the molecule was classed as inactive.

For the molecule `CCCOC(=O)c1cc(O)c(O)c(O)c1`, the outcome was inactive.

Regarding `Oc1ccccc1`, the call was inactive.

For `COc1ccc2cc(S(=O)(=O)N[C@H](CC(=O)N[C@H](Cc3ccc(CN4[C@H](C)CCC[C@@H]4C)cc3)C(=O)N(C)C(C)C)c3ccc4c(c3)OCO4)ccc2c1`, the concentration at half-maximal activity (AC50) is 47.8 µM (active).

As to `CN(C)C(=O)C1(N2CCCCC2)CCN(CC[C@@]2(c3ccc(Cl)c(Cl)c3)CN(C(=O)c3ccccc3)CCO2)CC1`, the concentration at half-maximal activity (AC50) was 29 µM (active).

As to `O=C(Nc1ccc(Cl)cc1)Nc1ccc(Cl)c(Cl)c1`, the AC50 is 22.9 µM (active).

Regarding `Cc1oc2c(NC(=O)c3c(Cl)cccc3Cl)cccc2c1C(C)(C)O`, the concentration at half-maximal activity (AC50) is 75.6 µM (active).

Regarding `CCN(Cc1cccc(S(=O)(=O)O)c1)c1ccc(C(=C2C=CC(=[N+](CC)Cc3cccc(S(=O)(=O)O)c3)C=C2)c2ccccc2S(=O)(=O)[O-])cc1`, the molecule was classed as inactive.

In the case of `O=c1ccc2ccccc2o1`, the outcome was inactive.

`Cc1occc1C(=O)Nc1ccc(C(=O)N2CCC(F)(F)/C(=C\C(=O)N3CCC(N4CCCCC4)CC3)c3ccccc32)cc1`: the molecule was called inactive.

As to `O=C(O)Cc1cc(I)c(Oc2ccc(O)c(I)c2)c(I)c1`, the concentration at half-maximal activity (AC50) is 50 µM (active).

In the case of `CN(C)c1ccc(C(=C2C=CC(=[N+](C)C)C=C2)c2ccc(N(C)C)cc2)cc1`, the concentration at half-maximal activity (AC50) was 3.56 µM (active).

For `Cc1ccc(C(C)C)cc1`, the outcome was inactive.

With `CCN(CC)C(=O)c1cc(S(=O)(=O)Cc2ccccc2)c(N2CCC(c3ccccc3)CC2)cc1N(CC)CCN(C)C`, the call was inactive.

`CCCCCCCCOc1ccc(C(=O)c2ccccc2)c(O)c1`: the outcome was inactive.

Regarding `OC12N=C(c3ccccc3)SC1Cc1cc(Cl)ccc12` (stereo not given), the AC50 was 3.34 µM (active).

Turning to `O=C1c2ccccc2C(=O)N1CCc1noc(-c2ccc(CN3CCCCCC3)s2)n1`, the molecule was classed as inactive.

Take `CCCCCCCC[Si](OCC)(OCC)OCC`: the call was inactive.

As for `NCc1cccc(C2CCN(C(=O)c3ccc(C#Cc4ccccc4F)o3)CC2)c1`, the molecule was classed as inactive.

Take `CCCCOC(=O)c1ccc(O)cc1`: the result was inactive.

`Clc1cc(Cl)c2c(c1)N=C1CCCCCN1C2`: the AC50 is 6.31 µM (active).

For the origin of these results see PubChem BioAssay (EPA / NIEHS).
